KCNQ2 pot: KCNQ2 (rat) channel potentiation | O88943 | B-score at 10 µM | actives 0.54% (n = 310,000) | CHO-K1 KCNQ2, FluxOR thallium flux fluorescence; stronger effect = higher value;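 active = fluorescence ratio B-score at least 3 SD of library B-scores, with initial fluorescence B-score within 3 of them, cut at about 5.3 in these data; same plate scores as AID 2156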;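 also: B-score of peak minus minimum over baseline fluorescence ratio after K+ and Tl+ stimulus; positive B-score means potentiation of KCNQ2 with more thallium influx and brighter signal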
KCNQ2 block: KCNQ2 (rat) channel inhibition; CHO-K1 KCNQ2, FluxOR thallium flux, 20 min; stronger effect = lower value; B-score at 10 µM; actives 1.1% (n = 310,000);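 active = fluorescence ratio B-score at most minus 3 library SDs, with starting brightness B-score within 2 library SDs, cut at about -5.5 in these data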
KCNQ2 block conf: confirmation of rat KCNQ2 potassium channel inhibitors | activity change, negative = inhibition, % at 10 µM | KCNQ2-expressing cells, thallium flux, inhibition; stronger effect = lower value | actives 57% (n = 1,000) | shares compounds with KCNQ2 block;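 also: 0% = vehicle wells and values are ratio percent relative to vehicle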
KCNQ1 spec: KCNQ2 inhibitor that also affects human KCNQ1 channel | activity change, negative = inhibition, % at 10 µM | actives 15% (n = 1,000) | KCNQ1-expressing cells, FluxOR thallium flux fluorescence; stronger effect = lower value | shares compounds with KCNQ2 block | AID 493026;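 active = activity change at least 3 SD of negative controls below their mean in both duplicate wells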;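 also: CHO cells stably transfected with KCNQ1 and depolarized by potassium stimulus; peak minus minimum fluorescence over baseline after thallium addition; 0% = vehicle negative control and -100% = blank without thallium stimulus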
Target sequence (P51787 whole entry, looked up): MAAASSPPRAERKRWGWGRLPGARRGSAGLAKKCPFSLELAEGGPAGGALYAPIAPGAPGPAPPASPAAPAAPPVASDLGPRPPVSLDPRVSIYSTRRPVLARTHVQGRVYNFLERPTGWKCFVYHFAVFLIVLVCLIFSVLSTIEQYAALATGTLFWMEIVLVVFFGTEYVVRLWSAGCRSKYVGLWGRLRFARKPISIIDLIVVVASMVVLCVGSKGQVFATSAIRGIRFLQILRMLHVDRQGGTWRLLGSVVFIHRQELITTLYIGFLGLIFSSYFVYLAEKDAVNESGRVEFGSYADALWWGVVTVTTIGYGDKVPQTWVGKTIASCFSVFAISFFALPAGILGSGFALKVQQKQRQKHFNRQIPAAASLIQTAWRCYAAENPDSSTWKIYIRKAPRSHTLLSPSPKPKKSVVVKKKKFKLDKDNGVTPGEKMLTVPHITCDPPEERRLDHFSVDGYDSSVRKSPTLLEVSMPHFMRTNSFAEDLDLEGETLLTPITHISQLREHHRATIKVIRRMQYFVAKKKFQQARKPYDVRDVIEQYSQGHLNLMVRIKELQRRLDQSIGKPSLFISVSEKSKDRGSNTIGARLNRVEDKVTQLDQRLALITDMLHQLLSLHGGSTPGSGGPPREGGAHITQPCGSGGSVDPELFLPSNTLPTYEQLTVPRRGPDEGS
CHO Tl ctr: KCNQ2 inhibitor counter-screen hit in parental CHO cells | shares compounds with KCNQ2 block | thallium flux counter-screen; stronger effect = lower value | activity change, % at 10 µM | actives 14% (n = 1,000);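 also: 0% = vehicle negative controls with stimulus buffer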
KCNQ2 patch conf: blocks rat KCNQ2 current in automated patch clamp; actives 49% (n = 550); KCNQ2-expressing cells; calls only at 10 µM; shares compounds with KCNQ2 block; AID 588531
* marks the source's active call; other numbers are inactive results; i = inactive; . = not tested or not shown; + = active, no number. An excerpt weighted towards active compounds, which were near 1.6% of everything screened. Unless noted, no rule for the calls is given here.

SMILES | KCNQ2 pot | KCNQ2 block | others
O=C(CSc1nnc(Nc2ccccc2)s1)NN1C(=O)NC2(CCCCC2)C1=O | 1.8 | i
CC1=Nc2ccccc2/C1=C/c1sc(=N)n(-c2nccs2)c1O | -9.9 | -9.9* | KCNQ2 block conf=-52%*;KCNQ1 spec=-62%*;CHO Tl ctr=-57%*;KCNQ2 patch conf=i
CCNC(=O)CSc1nnc(-c2cc(-c3ccc(Cl)cc3)nc3ccccc23)o1 | . | i
CC(C)NC(=O)CN1CCN(Cc2nc(C(c3ccccc3)c3ccccc3)no2)CC1 | . | i
CCc1cccc(C)c1NC(=S)N(CCCN1CCOCC1)Cc1cccnc1 | . | i
Cn1ccsc1=NC(=O)c1cccc(C#N)c1 | 1.4 | i
Cc1cc(C)cc(NC(=O)CSc2nc(=O)n(CCCN3CCOCC3)c3c2CCCC3)c1 | . | i
CNC(=S)N/N=C/C1=CCC2CC1C2(C)C (centres undefined) | 1.4 | i
CCOC(=O)c1cnc2ccc(C)cc2c1Sc1ccccc1 | -7.1 | -7.1* | KCNQ2 block conf=-28%*;KCNQ1 spec=i;CHO Tl ctr=i;KCNQ2 patch conf=+
CCN(CC)c1ccc(NC(=O)c2ccco2)c(C)c1 | 2.9 | i
O=S(=O)(c1ccc(Cl)cc1)N1CCCC1c1nc2ccccc2s1 (centres undefined) | . | i
Cc1ccc(C2C(C#N)=C(N)SC(N)=C2C#N)o1 | 0.54 | i
O=C1NCCCc2c1oc1ccc(O)cc21 | 0.28 | i
Cc1ccc(C(=O)N2CCN(S(=O)(=O)c3ccc(C)c([N+](=O)[O-])c3)C2)cc1 | 0.27 | i
COC(=O)c1ccc(NC(=O)c2cc[n+](Cc3ccccc3)cc2)cc1 | . | i
Clc1ccc(-c2nnc(-c3ccco3)nc2N2CCCCC2)cc1 | . | i
Cc1nn(C(C)C(=O)O)c(=O)c2c1sc1ccccc12 (centres undefined) | . | i
CCN(Cc1ccccc1)C(c1ccccn1)c1nnnn1C(C)(C)CC (centres undefined) | . | i
O=C(N1CCN(c2cccc(Cl)c2)CC1)C1(S(=O)(=O)c2ccc(Cl)cc2)CC1 | . | i
CCOC(=O)C1CCN(C(=O)COc2ccc(N(C)S(=O)(=O)c3ccc(C)cc3)cc2)CC1 | . | i
O=C(Nc1cccc2c1CCCC2)c1ccccc1Cl | 0.46 | i
COc1ccc(NC2CCCN(C(=O)CCOc3ccccc3)C2)cc1 (centres undefined) | 0.27 | i
COc1ccc(CCNCC(O)COc2c(C)cccc2C)cc1OC (centres undefined) | . | i
COc1ccc(OC)c(/C=N\NC(=O)c2cc3c(ccc4ccccc43)o2)c1 | 0.92 | i
CC(C)C[C@H](NC(=O)N1CCn2c1nc1ccccc12)C(=O)NCc1ccccc1 | -6.7 | -6.7* | KCNQ2 block conf=i;KCNQ1 spec=i;CHO Tl ctr=i
SMILES | KCNQ2 pot | KCNQ2 block | others
Cc1ccc(-c2nc3c4ccccc4ccn3c2CN2CCCCC2)cc1 | . | i
Cn1c(C(=O)N(Cc2ccccc2)Cc2ccccn2)cc2sccc21 | -8.3 | -8.3* | KCNQ2 block conf=i;KCNQ1 spec=i;CHO Tl ctr=i
CCOC(=O)N1CCc2c(sc3c2c(=O)n(Cc2ccccc2)c(=O)n3Cc2ccccc2F)C1 | -12 | -12* | KCNQ2 block conf=i;KCNQ1 spec=i;CHO Tl ctr=i
Cc1ccc(C)c(N2N=C(C(=O)OCc3nnc(-c4ccccc4)o3)CCC2=O)c1 | . | i
Cc1ccc(NC(=O)C(NC2CCCC2)c2ccccc2)cc1Cl (centres undefined) | -6.8 | -6.8* | KCNQ2 block conf=-36%*;KCNQ1 spec=-39%*;CHO Tl ctr=-36%*;KCNQ2 patch conf=i
COc1ccc(-c2csc3ncnc(N4CCN(c5cccc(OC)c5)CC4)c23)cc1 | . | i
Cc1onc(-c2ccccc2)c1C(=O)Nc1ccccc1NC(=O)c1c(-c2ccccc2)noc1C | . | i
Cn1c(=O)c(=O)n(C)c2cc([N+](=O)[O-])c(N3CCOCC3)cc21 | . | i
COc1ccc2[nH]c(=O)c(CN(C(=O)C(C)C)c3ccccc3OC)cc2c1 | 0.22 | i
Cc1ccc(C(C)C)c(OCCOCCN2CCNCC2)c1 | . | i
O=S(=O)(/N=C(\Sc1ccccc1)c1ccccc1)c1ccc(Cl)cc1 | -6.9 | -6.9* | KCNQ2 block conf=i;KCNQ1 spec=i;CHO Tl ctr=i
Cc1cccc(NC(=S)NCC(C)CSc2ccc(Cl)cc2)c1 (centres undefined) | 2 | i
Cn1ncc(C#N)c1/N=C/N(Cc1ccccc1)Cc1ccccc1 | -5.7 | -5.7*
CSCCC(NC(=O)c1ccc(Cl)cc1)C(=O)OCC(=O)Nc1cc(Cl)ccc1C (centres undefined) | -6.8 | -6.8* | KCNQ2 block conf=-26%*;KCNQ1 spec=i;CHO Tl ctr=i;KCNQ2 patch conf=+
CCOC(=O)/C(=N\Nc1cc(C(F)(F)F)ccc1Cl)N(CC)CC | -8.9 | -8.9* | KCNQ2 block conf=i;KCNQ1 spec=i;CHO Tl ctr=i
CCn1c(CC(=O)Nc2ccc(F)cc2)nnc1SCC(=O)Nc1nncs1 | 0.1 | i
Cc1ccc(SCc2cn3c(C)csc3n2)cc1 | -8.1 | -8.1* | KCNQ2 block conf=i;KCNQ1 spec=i;CHO Tl ctr=i
CCOC(=O)CSc1nnc(CNc2ccccc2Cl)n1-c1ccccc1 | -6.7 | -6.7* | KCNQ2 block conf=-25%*;KCNQ1 spec=i;CHO Tl ctr=i;KCNQ2 patch conf=+
CC1CCC(C(C)C)C(OC(=O)Cn2nnc3c(cnn3-c3ccccc3)c2=O)C1 (centres undefined) | -7.3 | -7.3* | KCNQ2 block conf=-27%*;KCNQ1 spec=i;CHO Tl ctr=i
Cc1ccccc1/C=C1\CCCc2ccccc2C1=O | . | i
O=C(COC(=O)CC12CC3CC(CC(C3)C1)C2)Nc1cccnc1Cl | -7.3 | -7.3* | KCNQ2 block conf=-38%*;KCNQ1 spec=i;CHO Tl ctr=i;KCNQ2 patch conf=+
CCCCN(C)CC(O)Cn1cc(/C=C/C(=O)c2ccc(C)cc2)c2ccccc21 (centres undefined) | -9.7 | -9.7* | KCNQ2 block conf=i;KCNQ1 spec=i;CHO Tl ctr=i
O=C(NCCOc1ccc(F)cc1)C1CCC(=O)N(CC2CCCCC2)C1 (centres undefined) | 1.3 | i
O=C(COc1ccccc1Cl)Nc1ccc(N2CCN(C(=O)c3ccccc3)CC2)cc1 | . | i
Cc1ccccc1Sc1c(C#N)c(-c2ccccc2)nn1C | -10 | -10* | KCNQ2 block conf=-36%*;KCNQ1 spec=-36%*;CHO Tl ctr=-32%*;KCNQ2 patch conf=i
SMILES | KCNQ2 pot | KCNQ2 block | others
Oc1c(Cl)cc(Cl)cc1CNc1ccccn1 | . | i
COc1ccc(-c2[nH]ncc2-c2cscn2)c(O)c1 | . | i
COc1ccc([N+](=O)[O-])c(S(=O)(=O)c2ccccc2)n1 | -7.5 | -7.5* | KCNQ2 block conf=-28%*;KCNQ1 spec=i;CHO Tl ctr=i;KCNQ2 patch conf=+
O=C(COC(=O)C1CCC1)Nc1ncc(Cl)cc1Cl | 1.6 | i
COc1ccc(NC(=O)CN2C(=O)NC3(CCCC3)C2=O)c(OC)c1 | . | i
COc1ccc(C(=O)COC(=O)CNS(=O)(=O)c2ccc(C)cc2)cc1 | . | i
CCS(=O)(=O)c1nc(S(=O)(=O)c2ccc(C)cc2)c(N2CC(C)CC(C)C2)s1 (centres undefined) | . | i
COc1cccc(OC)c1C(=O)Nn1c(-c2cccs2)nc2ccccc2c1=O | -9.2 | -9.2* | KCNQ2 block conf=i;KCNQ1 spec=i;CHO Tl ctr=i
CC(=O)C(Cc1ccccc1)NC(=O)CN(C)Cc1ccccc1Cl (centres undefined) | -8.5 | -8.5* | KCNQ2 block conf=i;KCNQ1 spec=i;CHO Tl ctr=i
COc1ccc(OC)c(-c2csc(N(Cc3ccco3)C(=O)c3cccs3)n2)c1 | . | i

From PubChem BioAssay
